Sampled rows, rich in hits. Any-hit rate of the full collection: about 4.5%.
HDAC3 inh: human HDAC3 inhibition; recombinant HDAC3, fluorogenic peptide/trypsin coupled, fluorescence; inhibition, % at 8.3 µM; 320,000 compounds, 0.15% hits; AID 2718; in the data active = inhibition above about 26%, passing the limit was not always enough; inconclusive = no clear call, values can overlap the other calls
GRK2 inh: human GRK2 inhibition via aptamer displacement; AID 488847; P25098; inhibition of aptamer binding, % at 10 µM; 330,000 compounds, 0.59% hits; bead flow cytometry, FAM-aptamer displacement from GRK2;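 active = inhibition of aptamer binding above 40%, roughly 3 SD of noise, on plates passing a quality check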;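 note: median bead fluorescence of bound FAM aptamer so fluorescent compounds give negative values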
Efflux pump inh: inhibitors of Candida antifungal efflux pumps expressed in yeast; inhibition, % at 10 µM; S. cerevisiae Candida pump triplex, Nile Red efflux; 330,000 compounds, 0.44% hits; AID 485275;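 active = plate passing quality check with inhibition over a set limit, or well fluorescence over plate mean plus 4 SD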;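 note: Nile Red retained in pooled yeast measured as flow cytometry median fluorescence; 0% = buffer negative control and 100% = Enniatin B positive control; higher means more Nile Red kept so more efflux inhibition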
ALR H2O2 inh: inhibitors of human sulfhydryl oxidase ALR | 290,000 compounds, 3.8% hits | inhibition, % (no concentration beside the values) | purified ALR, DTT oxidation, H2O2 HRP-luminol luminescence | P55789;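 active = mean replicate inhibition above about 79%, with every replicate also reaching it, limit read from the data; inconclusive = only one of the two criteria met; inactive = mean below limit and not every replicate reaching it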
Rtt109 HAT inh: blocks Candida albicans Rtt109/Vps75 acetyltransferase activity | purified Rtt109/Vps75, ThioGlo CoA-SH fluorescence, 4 h | inhibition, % at 34.9 µM | 330,000 compounds, 0.16% hits;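 active = inhibition of at least 50% in every replicate; inconclusive = best replicate reaches 50% inhibition but some replicates fall short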
Target sequence (Q5AAJ8 whole entry, looked up): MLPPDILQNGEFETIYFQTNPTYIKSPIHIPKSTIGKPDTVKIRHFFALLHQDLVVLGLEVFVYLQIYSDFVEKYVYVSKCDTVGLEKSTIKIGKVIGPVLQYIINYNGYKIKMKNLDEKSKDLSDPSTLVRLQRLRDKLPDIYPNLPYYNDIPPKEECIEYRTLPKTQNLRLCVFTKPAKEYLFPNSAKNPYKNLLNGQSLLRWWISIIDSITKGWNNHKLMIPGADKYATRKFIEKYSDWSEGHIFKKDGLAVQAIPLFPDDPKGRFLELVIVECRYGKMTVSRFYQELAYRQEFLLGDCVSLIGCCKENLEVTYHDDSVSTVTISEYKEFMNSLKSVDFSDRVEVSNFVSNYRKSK
Rce1 inhib: inhibitors of yeast Ras-converting enzyme; calls only; AID 2563; 290,000 compounds, 0.27% hits; yeast membranes, quenched prenylated peptide cleavage fluorescence;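 active = fall in fluorescence gain of 50% or more versus controls, with final raw signal at or below 3038400; inconclusive = same 50% fall but final raw signal above 3038400; inactive = fall in fluorescence gain under 50%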;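 note: plate controls were neutral control wells for no effect and wells lacking membranes for full effect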
GRK2 CP1: human GRK2 inhibition confirmation, cherry pick 1 | shares compounds with GRK2 inh | bead-bound GRK2, FAM-aptamer displacement, flow cytometry | aptamer displacement, % at 10 µM | 2,000 compounds, 4% hits | AID 504451;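 active = aptamer displacement above 40%, near three times the noise of non-fluorescent compounds, on plates passing quality checks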;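 note: negative values mostly reflect intrinsic compound fluorescence rather than true enhancement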
FAM quench CP1: aptamer fluorescence quenching in GRK2 counter-screen; Carboxyfluorescein RNA aptamer on beads, flow cytometry quenching; stronger effect = lower value; fluorescence response (% of DMSO), % at 10 µM; 2,000 tested, under 10 active; shares compounds with GRK2 inh;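 active = compounds that quench the bead-bound fluorescent RNA probe, cutting fluorescence to under half of the solvent control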;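 note: counterscreen run without GRK2 so only probe quenching by compound is measured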
GRK2 confirm 2: human GRK2 inhibition confirmation, cherry pick 2 | bead-bound GRK2, FAM-aptamer displacement, flow cytometry | inhibition of aptamer binding, % at 10 µM | 360 tested, under 10 active | shares compounds with GRK2 inh;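 active = inhibition of aptamer binding above 40%, about triple the noise seen with nonglowing compounds, on plates passing quality control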;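 note: negative values mostly come from compounds that fluoresce themselves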
FAM quench CP2: aptamer fluorescence quenching in GRK2 counter-screen | shares compounds with GRK2 inh | carboxyfluorescein RNA aptamer beads, flow cytometry quenching; stronger effect = lower value | fluorescence response vs DMSO, % at 10 µM | 360 tested, under 10 active;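 active = response vs DMSO under 50%, meaning signal dropped by over half, treated as fluorescence quencher; inconclusive = no clear call, values can overlap the other calls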;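 note: labelled aptamer on streptavidin beads without GRK2 as a quench counter-screen; 100% = bead fluorescence of DMSO wells and lower means quenching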
An asterisk follows results filed as active; i = inactive; ? = inconclusive; . = no result shown.

SMILES	HDAC3 inh	GRK2 inh	Efflux pump inh	ALR H2O2 inh	Rtt109 HAT inh	Rce1 inhib	GRK2 CP1	FAM quench CP1	others
CC(C)Cc1nc2ccccc2[nH]1	-16	1	0	-3	-15	i	.	.
COC(=O)CSC1=C(C#N)C(c2ccc(C)o2)CC(=O)N1 (centres undefined)	4	0	0	1	-10	i	.	.
CC(=O)c1cccc(NC(=O)C(C)OC(=O)CCc2nc3ccccc3c(=O)[nH]2)c1 (centres undefined)	-2	1	0	0	-2	.	.	.
Cc1cc(C(=O)COC(=O)c2ccc(NC(=O)CC#N)cc2)c(C)n1CCc1ccc(F)cc1	4	57*	0	-1	2	.	2	98
O=C(NCc1ccco1)c1nc2nc(-c3cccs3)cc(C(F)(F)F)n2n1	-81	42*	0	49	-82	i	2	99
Cc1c(C(=O)N2CCNCC2)oc2ccccc12	4	3	0	-3	.	i	.	.
CC1Cc2nc(SCC(N)=O)n(C)c(=O)c2S1 (centres undefined)	7	0	0	1	-17	i	.	.
O=C(NCc1ccc2c(c1)OCO2)c1ccc(CSCc2ccc(Cl)cc2)o1	?	51*	0	12	20	i	.	.	GRK2 confirm 2=-22;FAM quench CP2=105
CN1c2ccccc2-c2nc3ccccc3n2C1c1ccccn1 (centres undefined)	-117	3	0	-1	-87	?	.	.
COc1cccc(-c2cc(C(=O)Nc3ccc(OC)c(OC)c3)no2)c1	3	98*	0	-22	-3	i	3	99
CC(C)(C)C1CCc2c(C(=O)NNC(=O)CCCC(=O)O)csc2C1 (centres undefined)	-2	97*	0	-10	-6	i	-5	100
Oc1ccc(Nc2ncnc3c2oc2ccccc23)cc1	4	0	0	42	3	i	.	.
c1ccc(CN(CC2=NCCN2)c2ccccc2)cc1	0	0	0	3	8	i	2	100
COc1cc(C(=O)NCc2nnc(SCC(=O)Nc3cc(C)on3)o2)cc(OC)c1OC	-1	74*	0	.	-2	i	0	103
COc1ccc(C)cc1N1CC(C(=O)Nc2ccccc2N2CCCCC2)CC1=O (centres undefined)	5	78*	0	.	0	.	-2	97
CN(CC(=O)Nc1c(Cl)cccc1Cl)C(=O)CCc1nc2sc3c(c2c(=O)[nH]1)CCCC3	-5	0	0	48	-9	i	-1	94
CCOc1cc(NC(=O)C(C)C)c(OCC)cc1NC(=O)Nc1ccccc1	1	0	0	.	-1	i	.	.
CCOCCCNC(=O)c1ccc(N2CCCC2)c(NS(=O)(=O)c2ccc(C)cc2)c1	-7	96*	0	9	9	i	1	94
O=C(CN(Cc1ccc(F)cc1)C(=O)CCC(=O)Nc1ccccn1)NCc1ccco1	2	100*	0	0	-2	i	5	105
COc1ccc(CCNC(=O)c2c(C)nn(-c3ccccc3)c2Cl)cc1OC	2	1	0	1	-11	i	.	.
COc1ccc(-n2c(SC)nc3sc4c(c3c2=O)CCN(C)C4)cc1	.	.	.	.	6	i	.	.
CC1(c2ccc3ccccc3c2)NC(=O)N(CC(=O)O)C1=O (centres undefined)	-3	47*	0	-3	0	i	-3	99
O=C(Nc1cccc(Cl)c1)c1cnc[nH]1	-1	58*	0	-23	7	i	4	92
COC(=O)CN1C(=O)C2(OCCCO2)c2cc(Br)ccc21	2	99*	0	-8	1	i	0	101
Cc1c(Br)c(O)c(Br)c(O)c1/C=N/n1c(-c2ccccc2)n[nH]c1=S	5	46*	0	98*	2	i	-1	100

Screening data as filed in PubChem.
